Test results from PubChem BioAssay AID652142 (Molecular Libraries Program, Specialized Chemistry Center, …, 2013).
Fewer than 10 of roughly 2,400 compounds were called active. The list is a sample of the results. Unmarked numbers belong to inactive results. No rule for the calls is given here.

Target: Rac GTPase-activating protein 1 (Homo sapiens) (UniProt Q9H0H5)
Experiment: inhibition of MgcRacGAP-stimulated Rac1 GTP hydrolysis – biochemical, inorganic phosphate detection, orthogonal assay, confirmation (AID 652142)
Conditions: MgcRacGAP/Rac1F28L GTP hydrolysis, Biomol green phosphate; active compounds read high

Rac GTPase-activating protein 1 (Homo sapiens), sequence (Q9H0H5 whole entry, looked up): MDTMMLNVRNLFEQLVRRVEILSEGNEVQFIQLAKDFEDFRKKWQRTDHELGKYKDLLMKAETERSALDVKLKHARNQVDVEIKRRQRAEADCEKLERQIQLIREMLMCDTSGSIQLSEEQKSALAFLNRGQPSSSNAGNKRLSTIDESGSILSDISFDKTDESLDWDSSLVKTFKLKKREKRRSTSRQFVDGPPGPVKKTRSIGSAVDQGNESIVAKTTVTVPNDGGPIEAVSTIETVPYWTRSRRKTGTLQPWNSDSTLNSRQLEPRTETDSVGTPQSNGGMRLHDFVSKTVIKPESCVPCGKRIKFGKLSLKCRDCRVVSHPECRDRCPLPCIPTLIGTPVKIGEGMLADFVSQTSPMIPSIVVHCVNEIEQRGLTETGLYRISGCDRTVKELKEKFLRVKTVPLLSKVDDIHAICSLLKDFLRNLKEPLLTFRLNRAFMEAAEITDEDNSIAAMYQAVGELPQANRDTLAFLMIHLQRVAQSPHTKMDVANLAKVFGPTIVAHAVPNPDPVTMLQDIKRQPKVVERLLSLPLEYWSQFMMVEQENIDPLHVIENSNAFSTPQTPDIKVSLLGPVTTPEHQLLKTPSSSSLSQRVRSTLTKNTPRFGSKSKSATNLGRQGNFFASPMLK

Point of comparison: `C=CCOc1ccccc1CN1CCCN(C)CC1`, inhibition 22.3%. Against it:
- CN(C)CCCN1c2ccc(O)cc2Sc2ccc(Cl)cc21 — higher, 30.1%
- COc1cc(/C=N/NC(=O)c2cccc(NC(=O)c3ccccc3C)c2)ccc1O — lower, 19.3%
- C/C(=N\NC(=O)c1ccc(O)cc1)c1ccc2c(c1)Nc1ccccc1S2 — higher, 28.2%
- CCOc1cc(CNc2ccc(N3CCCCC3)cc2)cc(Br)c1OCC(=O)NC(C)(C)C — higher, 35.1%
- Cc1cc(NS(=O)(=O)c2ccc(Nc3nc(-c4ccc(O)cc4)cs3)cc2)no1 — higher, 23.8%
- COC(=O)c1ccc(NC(=S)Nc2ccc(O)cc2)cc1 — higher, 34.6%
- C[C@H]1CCC/C=C/[C@@H]2C[C@H](O)C[C@H]2[C@H](O)[C@H](S(=O)c2ccc(O)cc2)CC(=O)O1 (stereo not given in full) — higher, 47.3%
- Cc1[nH]nc(-c2ccc(O)c(C)c2O)c1-c1cnn(-c2ccccc2)c1 — higher, 36.4%
- Cn1c(=O)c2c([nH]c(=S)n2CCCc2ccccc2)n(C)c1=O — higher, 26.4%
- Oc1ccc(N=Nc2ccccc2)cc1 — lower, 8.73%
- O=C1C=C(Nc2ccc(O)cc2)C(=O)c2ccccc21 — higher, 25.1%
- COc1cc(/C=N/Nc2nn3cnnc3c3ccccc23)ccc1O — higher, 26.4%
- C/C(CC(=O)Nc1ccc(N(C)C)cc1)=N\NC(=O)c1ccc([N+](=O)[O-])cc1Cl — higher, 26.5%
- COc1cc(/C=N/n2c(C3CCCCC3)n[nH]c2=S)ccc1O — higher, 27.2%
- Cc1ccc(NC(=O)CN2CCN(C)CC2)cc1Br — higher, 26.9%
- CCCCn1c(SCC(=O)c2ccc(O)c(O)c2)nc2ccsc2c1=O — higher, 27.5%
- CCOC(=O)c1[nH]c2ccc(F)cc2c1NC(=O)c1ccccc1C(=O)O — higher, 22.6%
- Cc1ccc(/C=N/Nc2ccc(Cl)c(C(=O)O)c2)s1 — lower, 6.67%
- O=C(c1cccnc1)N1CCN(Cc2cccc(Br)c2)CC1 — higher, 26.8%
- COc1ccc(N=C2NC(=O)/C(=C/c3ccc(O)c(OC)c3)S2)cc1 — lower, 19.7%
- Oc1ccc(-c2csc(-c3cccnc3)n2)c(O)c1 — lower, 14.8%
- Cc1nc(N)sc1-c1ccccc1 — lower, 20.1%
- COc1ccc(NC(=O)c2cc3ccc(O)cc3o/c2=N\O)cc1 — lower, 17.5%
- COc1cc(/C=N/NC(=S)Nc2cccc(S(=O)(=O)N(C)C)c2)ccc1O — lower, 20.1%
- O=C(Nc1n[nH]c(=S)s1)c1ccco1 — higher, 29.1%
- CCc1nc(Nc2ccc(O)cc2)c2oc3ccccc3c2n1 — higher, 27.8%
- CCCCCC(=O)Nc1cc(S(=O)(=O)O)cc2cc(S(=O)(=O)O)cc(O)c12 — higher, 64.8%
- CCOc1ccc(/C=N/NC(=O)NC23CC4CC(CC(C4)C2)C3)cc1O — lower, 17.5%
- CCn1c(C)nc2cc(C(=O)N/N=C/c3ccc(O)cc3)ccc21 — higher, 22.6%
- COc1ccc(Oc2c(-c3ccc(O)cc3O)n[nH]c2C)cc1 — lower, 9.67%
- C=C(CN(C)C)C(=O)c1cc(OC)c(OC)cc1OC — lower, 6.42%
- CCn1c(=O)c(C(=O)CN(C)Cc2cccc(OC)c2OC)c(N)n(Cc2ccccc2)c1=O — higher, 35.9%
- CCOc1ccc2c(ccc(/C=C/c3cc(C)c4cccnc4c3O)[n+]2C)c1 — higher, 66.1%
- CN(C)c1ccc(NC(=O)c2sc(SCC(=O)Nc3nccs3)nc2N)cc1 — higher, 29.2%
- Cc1ccc(NCCN(C)C)c2c(=O)c3cc(O)ccc3sc12 — higher, 31.1%
- C(=N\Nc1nc2ccccc2[nH]1)/c1c[nH]c2ccccc12 — lower, 4.59%
- COc1cc2c(cc1NC(=S)Nc1cccc3ccccc13)oc1ccccc12 — lower, 21.3%
- NS(=O)(=O)c1ccc(Nc2nc(-c3ccc(O)cc3O)cs2)cc1 — higher, 24.5%
- Cc1cc(=O)[nH]c2c(N=Nc3ccc(O)cc3)c(N)nn12 — higher, 34.3%
- CSCCOC(=O)C1=C(C)Nc2ccc(C)cc2S1 — higher, 29.3%
- OCC1CCCN(C(=S)Nc2ccc(Nc3ccccc3)cc2)C1 (stereo not given) — higher, 34.4%
- COc1cc2c(cc1NC(=S)Nc1cccc(C(F)(F)F)c1)oc1ccccc12 — lower, 8.84%
- COc1cc(/C=N/n2c(-c3cc(C)[nH]n3)n[nH]c2=S)cc(OC)c1OC — lower, 1.28%
- CCN(CC)c1ccc(C(=C2C=CC(=[N+](CC)CC)C=C2)c2ccc(N(CC)CC)cc2)cc1 — higher, 90%
- COc1cc(C=NNC(=O)c2ccccc2-n2cccc2)ccc1O — lower, 22%
- COc1cc2c(cc1OC)C1(CCCC1)C(N)=C2C#N — lower, 18.7%
- CC1CC(=O)N(c2ccc(NCCc3ccc(O)cc3)c([N+](=O)[O-])c2)C1=O (stereo not given) — higher, 29.1%
- CCN1C(=O)/C(=C2/C=Cc3cc(C)ccc3N2CC)N(C)C1=S — higher, 23%
- O=C(O)c1c2c(nc3ccccc13)/C(=C/c1ccc(O)cc1)CCC2 — lower, 19.3%
- CN(C)c1ccc(NC2=C(Cl)C(=O)c3ccccc3C2=O)cc1 — lower, 22%
- Cc1ccc(/C(N)=N/OC(=O)N2c3ccccc3Sc3ccccc32)cc1 — higher, 23.7%
- Oc1ccc(Nc2ncnc3ccccc23)cc1 — lower, 20.3%
- CN1/C(=C\C=N\NC(=O)c2ccc(O)cc2)C(C)(C)c2ccccc21 — higher, 22.5%
- O=C(Cn1c(C(=O)NCC2CCCO2)cc2sccc21)c1ccccc1 (stereo not given) — lower, 18.4%
- Cc1ccc(NC(=O)CCNCc2ccco2)cc1S(=O)(=O)N(C)C — higher, 33.8%
- CC(NCc1ccc(S(N)(=O)=O)cc1)C(=O)N1c2ccccc2CC1C (stereo not given) — lower, 13.9%
- O=C(C1=C(O)C(=O)N(c2nc3ccc(Cl)cc3s2)C1c1ccco1)c1ccco1 (stereo not given) — higher, 28.7%
- C/C(=N\NC(=O)c1ccccc1F)c1ccc2c(c1)Nc1ccccc1S2 — lower, 20.8%
- COc1cc(/C=C2\C(=O)N(C)C(=S)N2C)ccc1O — lower, 9.53%
- COc1ccc(NC(=O)c2ccc(NC(=O)CN3CCN(c4ccc(O)cc4)CC3)cc2)cc1 — lower, 18.8%
- CN(C)CCNc1ccc(CO)c2oc3ccc(O)cc3c(=O)c12 — lower, 14.8%
- CN(C)c1ccc(/C=C/c2ccc3ccccc3[n+]2C)cc1 — higher, 41%
- Oc1ccc(/C=C/c2ccc3ccccc3n2)cc1 — higher, 35.5%
- O=C1/C(=C\c2ccc(O)cc2)SC(=S)N1/N=C/c1ccc(O)cc1 — lower, 13.5%
- COc1ccccc1C(=O)N1CCN(Cc2cccnc2)CC1 — lower, 19.7%
- CN(C)c1ccc(/C=C2/C[N+](C)(C)C/C(=C/c3ccc(N(C)C)cc3)C2=O)cc1 — higher, 25.4%
- Cc1cc(O)ccc1NC(=O)c1ccccc1 — higher, 36%
- Cc1cc(C)c2nc(C)cc(N/N=C/c3ccc(O)cc3)c2c1 — higher, 41.9%
- COc1cc(/C=C2\SC(=S)N(Nc3ccccc3)C2=O)ccc1O — lower, 19.2%
- O=C(Oc1ccc(N(C(=O)c2ccncc2)S(=O)(=O)c2cccs2)cc1)c1ccncc1 — higher, 26.2%
- CCOc1cc(/C=C2\C(=O)N(CCc3ccc(OC)c(OC)c3)C(C)=C2C(=O)OC)ccc1O — lower, 20.6%
- O=C(CN1CCN(c2ccc(O)cc2)CC1)NCC(=O)Nc1ccc(F)c(F)c1F — higher, 24.8%
- O=C(COc1ccccc1C(=O)N/N=C\c1ccc(O)c(O)c1)N/N=C/c1ccc(O)c(O)c1 — lower, 8.94%
- COc1ccc(NC2CCCN(C(=O)c3ccc4[nH]c(C)c(C)c4c3)C2)cc1 (stereo not given) — lower, 17.9%
- COc1cc(/C=N/NC(=O)CCn2c3ccccc3c3ccccc32)ccc1O — lower, 21%
- COCCCNC1=C(C#N)C(=O)NC(c2cccs2)S1 (stereo not given) — higher, 40.4%
- CN(C)CCNc1ccc(CO)c2sc3ccc(O)cc3c(=O)c12 — lower, 12.6%
- NC(CSS(=O)(=O)O)=NCCC12CC3CC(CC(O)(C3)C1)C2 — higher, 34.4%
- C=CCn1c(SCC(=O)Nc2ccc(N(C)C)cc2)nnc1-c1cccc(C)c1 — lower, 15.5%
- CCOc1cc(-c2nc3ccccc3s2)ccc1O — higher, 30.1%
- Oc1ccc(/C=N/Nc2nn3cnnc3c3ccccc23)cc1 — higher, 25.8%
- Oc1ccc(/C=N/n2c(-c3ccco3)csc2=Nc2cccnc2)c(O)c1 — higher, 23.8%
- Cc1ccc(S(=O)(=O)c2cc(Nc3ccccc3)ccc2O)cc1 — lower, 11.6%
- Cc1cc(C)n(CC(O)CN2c3ccccc3Sc3ccccc32)n1 (stereo not given) — higher, 32.2%
- CC(C)C1=Nc2cccc3cccc(c23)N1 — the same, 22.3%
- COc1nc(Nc2ccc(O)cc2)nc(OC(C(F)(F)F)C(F)(F)F)n1 — lower, 18.1%
- Clc1cccc(N/N=C/c2ccc(N3CCOCC3)s2)c1 — higher, 29.3%
- CCOC(=O)C1CCN(Cc2cn[nH]c2-c2ccccc2)CC1 — higher, 27.9%
- CCOc1cc(/C=N/NC(=O)Nc2ccccc2)ccc1O — higher, 23.6%
- CCOc1cc(/C=C(\C#N)c2[nH]nc(N)c2C#N)ccc1O — higher, 29.6%
- Cc1cc(-c2ccccc2)nc(N/N=C/c2ccc(O)cc2)n1 — lower, 18.1%
- CCOC(=O)C1=C(C)Nc2ccccc2S1 — higher, 35.2%
- CCOc1cc(/C=C(\C#N)C(=O)NCC2CCCO2)ccc1O (stereo not given) — higher, 23.9%
- CN1C(=O)NC(c2ccc(O)cc2)C2=C1CN(c1ccc(O)cc1)C2=O (stereo not given) — higher, 24.1%
- Cc1ccnc(Nc2nc(-c3ccc(O)c(O)c3)cs2)c1 — higher, 23.8%
- CCOC(=O)c1nc(Nc2ccc(Nc3ccccc3)cc2)c2ccccc2n1 — higher, 32%
- Oc1ccc(NC(=S)N=Nc2c(O)[nH]c3ccc(Br)cc23)cc1 — higher, 26.7%
- CCOC(=O)c1[nH]c2ccccc2c1NC(=S)Nc1cccc(C)c1C — lower, 18.1%
- CCN(CC)c1ccc(C(=C2C=CC(=[N+](CC)CC)C=C2)c2ccccc2)cc1 — higher, 28%
- CC(C)N=c1scc(-c2ccco2)n1/N=C/c1ccc(O)c(O)c1 — higher, 27.8%
- O=C1CSC(=S)N1Nc1ccccc1 — lower, 17.3%
- CCc1cc(-c2n[nH]c(CCC(=O)O)c2-c2nc3ccccc3n2C)c(O)cc1O — higher, 30.8%
- Nc1nc(=S)c2[nH]c(=S)[nH]c2[nH]1 — higher, 35.5%
- CC(C(=O)NCC(=O)Nc1ccc(F)c(F)c1F)N1CCN(c2ccc(O)cc2)CC1 (stereo not given) — lower, 20.8%
